# According to PubChem BioAssay:
# Calls of active or inactive are those of the source. Cut-off read from the data, not from the text of the source, unless noted: active = inhibition above about 80%; inactive = the rest.
# What was measured:
# [1] = biological target: 6-phosphogluconate dehydrogenase, decarboxylating (Homo sapiens) (UniProt P52209); assay: inhibition of human phosphogluconate dehydrogenase – biochemical, recombinant enzyme, NADPH absorbance, primary screen (AID 1159550;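 active = at least 20% inhibition of 6-phosphogluconate dehydrogenase activity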); details: recombinant 6PGD, NADPH absorbance 341 nm; at 10 µM; stronger effect = higher value
# [2] = viability loss with induced miR-34 in A549 – imaging, A549 dox-inducible miR-34, nuclei and caspase counts, primary screen (AID 1347080;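 active = compounds whose cell count with miR-34 switched on is under 0.7 times the count with it off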); details: A549 miR-34 inducible, Hoechst nuclei count, 48 h
# [3] = MELAS cybrid and Rieske KO viability enhancers – cell-based, MELAS cybrids, Rieske KO mouse fibroblasts, CellTiter-Glo, primary screen (AID 1508586;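 active = mean z-score across replicates of 1.96 or higher in either the MELAS or the Rieske mutant cell line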;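 note: z relative to plate mean and SD of compound and empty wells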); details: low glucose
# [4] = growth inhibition, single agent or in combination, cell-based, chromothripsis tumors, cisplatin or BGB combos (AID 1671449); details: LFS_MB_P medulloblastoma cells;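 note: cells exposed for 96 hours; 0% = vehicle DMSO and 100% = killing by high DMSO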
# [5] = growth inhibition, single agent and combos, cell-based, chromothripsis tumors, cisplatin or BGB combos (AID 1671450); details: HDN33 neuroblastoma cells, stronger effect = higher value;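 note: cells exposed to compound for four days; 0% = vehicle DMSO and 100% = cell killing by high DMSO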
# [6] = growth inhibition, single agents and combos, ICB984, cell-based, cisplatin or BGB combos, synergistic combos for chromothripsis tumors (AID 1671451; call rule not given here;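 note: cells exposed for 96 hours before readout; 0% = vehicle DMSO and 100% = killing by high DMSO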); details: ICB984 medulloblastoma cells, drug combinations, stronger effect = higher value
# [7] = growth inhibition, single agents and combos, LFS_MB_1R, cell-based, cisplatin or BGB combos, synergistic combos for chromothripsis tumors (AID 1671452); details: LFS_MB_1R medulloblastoma cells, stronger effect = higher value;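 note: cells exposed for 96 hours before readout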
# [8] = growth inhibition, single agents and combos, HTB85, cell-based, BGB or cisplatin IC20 combos, synergistic combos for chromothripsis tumors (AID 1671453); details: HTB85 osteosarcoma cells, drug combinations, stronger effect = higher value;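 note: cells exposed for 96 hours before readout; 0% = vehicle DMSO and 100% = high DMSO killing control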
# [9] = growth inhibition, single agents and combos, CRL2098, cell-based, BGB or cisplatin IC20 combos, synergistic combos for chromothripsis tumors (AID 1671454); details: CRL2098 osteosarcoma cells, drug combinations, stronger effect = higher value;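 note: cells exposed for 96 h before readout; 0% = vehicle DMSO and 100% = killing by high DMSO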
# [10] = growth inhibition, single agents and combos, HD-MB03, cell-based, BGB or cisplatin IC20 combos, synergistic combos for chromothripsis tumors (AID 1671455; in the data active = inhibition above about 83%;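 note: 0% = vehicle DMSO and 100% = high DMSO as cytotoxic control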); details: HD-MB03 medulloblastoma cells, stronger effect = higher value
# [11] = growth inhibition, single agents and combos, UWB1.289, cell-based, BGB or cisplatin combos, synergistic combos for chromothripsis tumors (AID 1671456); details: UWB1.289 ovarian carcinoma cells, stronger effect = higher value;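 note: cells exposed to compound for four days; 0% = vehicle DMSO and 100% = killing by high DMSO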
# [12] = growth inhibition, single agents and combos, LFS_MB_2R, cell-based, cisplatin combos, synergistic combos for chromothripsis tumors (AID 1671457); details: LFS_MB_2R medulloblastoma cells, stronger effect = higher value;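 note: cells exposed to compound for four days before readout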
# [13] = growth inhibition, MDA-MB-436, cell-based, BGB or cisplatin combos, synergistic combos for chromothripsis tumors (AID 1671458; call rule not given here;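 note: cells exposed for 96 hours; 0% = vehicle DMSO and 100% = killing by high DMSO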); details: MDA-MB-436 breast carcinoma growth inhibition, drug combinations, stronger effect = higher value
# [14] = UWB1.289_BRCA1 ovarian cancer growth, cell-based, BGB or cisplatin combinations (AID 1671459); details: UWB1.289 BRCA1 ovarian carcinoma, drug combinations, stronger effect = higher value
# [15] = drug combination toxicity in non-malignant astrocytes – cell-based, BGB or cisplatin IC20 combos, cytotoxicity control for chromothriptic childhood tumor combination screen (AID 1671460); details: Human astrocytes, viability inhibition, drug combinations, at 0.5 µM, stronger effect = higher value;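 note: cells exposed to compounds for 96 hours before viability readout; 0% = vehicle and 100% = killing control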
# [16] = BT084 cell growth, single and combined drugs, ICGC_MB145, cisplatin and BGB IC40 combos (AID 1671461); details: BT084 medulloblastoma cells, drug combinations, stronger effect = higher value;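 note: cells exposed to drugs for 96 hours; 0% = vehicle DMSO and 100% = high DMSO full killing control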
# [17] = RCMB18 cell growth, single agent and combined, cisplatin and BGB IC40 combos (AID 1671462); details: RCMB18 medulloblastoma cells, stronger effect = higher value;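 note: cells exposed to compound for four days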
# [18] = CRL1545 cell growth, single agent and combined, cisplatin and BGB IC20 combos (AID 1671464); details: CRL1545 osteosarcoma cells, stronger effect = higher value;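 note: cells exposed to compound for 96 hours before readout; 0% = vehicle DMSO and 100% = high DMSO killing control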
# [19] = measured here: combination with BGB IC40, at 0.05 µM
# [20] = measured here: with BGB IC20 combination, at 0.5 µM
# [21] = measured here: with cisplatin IC20 combination, at 0.5 µM
# [22] = measured here: combination with cisplatin, at 0.5 µM
# [23] = measured here: combination with cisplatin, at 5 µM
# Chain of 6-phosphogluconate dehydrogenase, decarboxylating (Homo sapiens) (P52209 whole entry, looked up): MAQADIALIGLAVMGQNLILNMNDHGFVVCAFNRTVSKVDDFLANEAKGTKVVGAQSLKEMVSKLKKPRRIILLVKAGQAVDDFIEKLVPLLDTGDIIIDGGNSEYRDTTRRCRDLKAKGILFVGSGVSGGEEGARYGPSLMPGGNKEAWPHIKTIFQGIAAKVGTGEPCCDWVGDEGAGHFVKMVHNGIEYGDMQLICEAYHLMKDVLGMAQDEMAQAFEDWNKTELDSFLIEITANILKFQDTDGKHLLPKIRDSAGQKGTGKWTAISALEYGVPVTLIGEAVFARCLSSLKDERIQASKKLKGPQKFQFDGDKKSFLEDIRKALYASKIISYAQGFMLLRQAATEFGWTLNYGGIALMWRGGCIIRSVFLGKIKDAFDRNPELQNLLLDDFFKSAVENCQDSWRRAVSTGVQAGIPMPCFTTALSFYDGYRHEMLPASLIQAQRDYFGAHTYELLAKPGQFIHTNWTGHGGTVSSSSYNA
compound,measurement,setting,value
CN(N=O)C(=O)NC1C(O)OC(CO)C(O)C1O (stereo not given),inhibition,[1],-8.43% (inactive)
same,fold change,"[2]; stronger effect = lower value, cell number ratio, induced over uninduced",0.895 (inactive)
same,fold change,[2]; measured here: relative caspase fold change +Dox/-Dox,0.982
same,cell count,"[2]; measured here: total cells with miR-34 induction, stronger effect = lower value",7750
same,cell count,[2]; measured here: total cells without miR-34 induction,8650
same,z-score,"[3]; MELAS cybrid survival, CellTiter-Glo 48 h, stronger effect = higher value",-0.392 (inactive)
same,z-score,"[3]; Rieske KO mouse fibroblast survival, CellTiter-Glo 72 h",0.645
same,inhibition,"[4]; at 0.5 µM, stronger effect = higher value",-5.09% (inactive)
same,inhibition,"[4]; measured here: combination with BGB IC20, at 0.005 µM",2.88%
same,inhibition,"[4]; measured here: combination with BGB IC40, at 0.005 µM",-23%
same,inhibition,[4]; [19],9.79%
same,inhibition,"[4]; measured here: combination with cisplatin, at 0.5 µM, stronger effect = higher value",18.7%
same,inhibition,"[4]; measured here: combination with cisplatin, at 5 µM, stronger effect = higher value",-15%
same,inhibition,"[5]; BGB combo, at 5 µM",-42.3%
same,inhibition,[5]; at 0.5 µM,-18.9% (inactive)
same,inhibition,"[5]; cisplatin combo, at 5 µM",-31.9%
same,inhibition,[5]; [20],-17.4%
same,inhibition,[5]; [21],-13.6%
same,inhibition,"[5]; single agent, at 5 µM",-38.9%
same,inhibition,"[6]; BGB IC20 combo, at 0.005 µM",-31.3%
same,inhibition,"[6]; BGB IC40 combo, at 0.005 µM",-16.7%
same,inhibition,"[6]; BGB IC40 combo, at 0.05 µM",-24.6%
same,inhibition,[6]; at 0.5 µM,-5.69% (inactive)
same,inhibition,"[6]; cisplatin combo, at 0.05 µM",-31%
same,inhibition,"[6]; cisplatin combo, at 0.5 µM",-0.064%
same,inhibition,"[6]; cisplatin combo, at 5 µM",-5.86%
same,inhibition,"[6]; measured here: 5 uM single agent, at 5 µM",-8.73%
same,inhibition,[7]; at 0.5 µM,-12.5% (inactive)
same,inhibition,[7]; [19],0.459%
same,inhibition,[7]; [22],-24.7%
same,inhibition,[7]; [23],-26.7%
same,inhibition,[8]; at 0.5 µM,-27.9% (inactive)
same,inhibition,"[8]; measured here: with BGB IC20, at 0.5 µM",-20.4%
same,inhibition,"[8]; measured here: with BGB IC20, at 5 µM",-14.4%
same,inhibition,"[8]; measured here: with cisplatin IC20, at 0.5 µM",-29.4%
same,inhibition,"[8]; measured here: with cisplatin IC20, at 5 µM",-17.4%
same,inhibition,"[8]; single agent, at 5 µM",-23.4%
same,inhibition,[9]; at 0.5 µM,-39.9% (inactive)
same,inhibition,"[9]; measured here: combination with BGB at IC20, at 0.5 µM",-31.6%
same,inhibition,"[9]; measured here: combination with cisplatin at IC20, at 0.5 µM",-51.1%
same,inhibition,[10]; at 0.5 µM,-11.6% (inactive)
same,inhibition,"[10]; measured here: combo with BGB at IC20, at 0.5 µM",-2.88%
same,inhibition,"[10]; measured here: combo with cisplatin at IC20, at 0.5 µM",-22.4%
same,inhibition,[11]; at 0.5 µM,-9.59% (inactive)
same,inhibition,"[11]; measured here: inhibition with BGB combination, at 0.05 µM",-0.199%
same,inhibition,"[11]; measured here: inhibition with cisplatin combination, at 0.05 µM",-7.77%
same,inhibition,[12]; at 0.5 µM,-6.59% (inactive)
same,inhibition,[12]; [22],-12.5%
same,inhibition,[12]; [23],-15.1%
same,inhibition,[13]; at 0.5 µM,-6.07% (inactive)
same,inhibition,"[13]; measured here: BGB combination, at 0.5 µM",-5.12%
same,inhibition,"[13]; measured here: BGB combination, at 5 µM",4.69%
same,inhibition,"[13]; measured here: cisplatin combination, at 0.5 µM",-11.2%
same,inhibition,"[13]; measured here: cisplatin combination, at 5 µM",0.976%
same,inhibition,"[14]; BGB combination, concentration series, at 5 µM",-8.48%
same,inhibition,[14]; at 0.5 µM,-13% (inactive)
same,inhibition,"[14]; cisplatin combination, concentration series, at 5 µM",0.433%
same,inhibition,[15],-2.34% (inactive)
same,inhibition,[15]; measured here: combo with BGB IC20,-2.11%
same,inhibition,[15]; measured here: combo with cisplatin IC20,-7.96%
same,inhibition,[16]; at 0.5 µM,9.28% (inactive)
same,inhibition,"[16]; cisplatin combination, at 0.5 µM",2.65%
same,inhibition,"[16]; cisplatin combination, at 5 µM",-74.8%
same,inhibition,"[16]; measured here: BGB IC40 combination 0.05 uM, at 0.05 µM",-4.62%
same,inhibition,"[16]; single agent, at 5 µM",14.7%
same,inhibition,[17]; at 0.5 µM,8.81% (inactive)
same,inhibition,"[17]; cisplatin combo, at 5 µM",-9.42%
same,inhibition,"[17]; measured here: BGB IC40 combination, at 0.05 µM",-16.3%
same,inhibition,[17]; [22],-21.8%
same,inhibition,"[17]; single agent, at 5 µM",-8.26%
same,inhibition,[18]; at 0.5 µM,3.09% (inactive)
same,inhibition,[18]; [20],-18.9%
same,inhibition,[18]; [21],12.7%
same,inhibition,"[18]; single agent, at 0.05 µM",-1.79%
same,inhibition,"[18]; single agent, at 5 µM",-17.1%
